Anthrax LF inh2: Bacillus anthracis LF protease inhibitors, primary screen, biochemical, multiplex microsphere, MLPCN library; multiplex microsphere protease cleavage assay; Lethal factor (Bacillus anthracis), P15917; inhibition, % at 10 µM; 0.12% of 360,000 active; AID 588501, 2011; further: plate controls were buffer without enzyme for full effect and enzyme alone for no effect
Target sequence (P15917 whole entry, looked up): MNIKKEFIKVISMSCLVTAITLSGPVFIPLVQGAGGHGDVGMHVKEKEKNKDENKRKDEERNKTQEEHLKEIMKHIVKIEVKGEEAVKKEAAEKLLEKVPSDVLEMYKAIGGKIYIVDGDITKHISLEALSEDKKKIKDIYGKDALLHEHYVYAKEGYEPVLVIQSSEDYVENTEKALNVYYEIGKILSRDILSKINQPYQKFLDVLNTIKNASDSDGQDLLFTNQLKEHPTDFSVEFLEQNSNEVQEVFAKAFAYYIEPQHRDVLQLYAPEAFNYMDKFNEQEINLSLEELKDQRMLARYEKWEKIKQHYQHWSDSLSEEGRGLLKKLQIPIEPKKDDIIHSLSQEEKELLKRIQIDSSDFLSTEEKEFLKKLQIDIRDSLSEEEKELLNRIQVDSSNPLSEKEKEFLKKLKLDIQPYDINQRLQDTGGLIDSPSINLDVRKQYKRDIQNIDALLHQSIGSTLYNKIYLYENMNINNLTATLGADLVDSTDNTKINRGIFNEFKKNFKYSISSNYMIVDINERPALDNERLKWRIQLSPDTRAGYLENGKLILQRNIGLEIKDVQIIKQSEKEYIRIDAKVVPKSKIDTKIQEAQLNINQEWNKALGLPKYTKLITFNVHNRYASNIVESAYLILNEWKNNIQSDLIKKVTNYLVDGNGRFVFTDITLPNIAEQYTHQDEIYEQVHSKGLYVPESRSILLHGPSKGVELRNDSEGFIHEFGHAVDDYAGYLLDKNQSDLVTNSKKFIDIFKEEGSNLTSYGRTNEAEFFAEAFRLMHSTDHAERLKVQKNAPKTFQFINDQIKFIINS
BoNT A protease: BoNT/A light chain protease inhibitors, primary screen, biochemical, flow cytometry, MLPCN library | Botulinum neurotoxin type A light chain protease (Clostridium botulinum A str. ATCC 3502) | multiplex microsphere protease substrate cleavage | inhibition, % at 10 µM | 0.17% of 360,000 active | AID 588499, 2011; further: plate controls were buffer without enzyme for full effect and enzyme alone for no effect
BoNT-F LC inh: BoNT/F light chain protease inhibitors, primary screen, biochemical, flow cytometry, MLPCN library | Botulinum neurotoxin type F light chain protease (Clostridium botulinum) | Multiplex microsphere protease cleavage assay | inhibition, % at 10 µM | 0.22% of 360,000 active; in the data active means inhibition above about 35%, passing the limit was not always enough; inconclusive means no clear call, values can overlap the other calls; further: plate controls were buffer without enzyme for full effect and enzyme alone for no effect
Bead autofluor: compound fluorescence in toxin protease inhibitor counterscreen | 3.1% of 360,000 active | AID 624483 | compound autofluorescence counterscreen, microsphere flow cytometry; stronger effect = higher value | fluorescence intensity (test concentration not listed); in the data active means fluorescence intensity above about 16000; inconclusive means no clear call, values can overlap the other calls
The depositor's hits bear a star; u = inconclusive. Shown are actives, neighbours in structure and some others; about 3.5% of the full set was active somewhere. Unless noted, no stated cut-off is given here; in the data, active means inhibition above about 30%; inconclusive means no clear call, values can overlap the other calls; inactive means below that.

SMILES | Anthrax LF inh2 | BoNT A protease | BoNT-F LC inh | Bead autofluor
CCOC(=O)c1c(NC(=O)COC(=O)c2cnc(C)cn2)sc(C(=O)N(C)C)c1C | -11 | -80 | -106 | 16695*
COc1cc(NS(=O)(=O)c2ccc(NC(=S)NC(=O)c3ccc(F)c(F)c3)cc2)nc(OC)n1 | -5 | -3 | -9 | 5134
N#CCCCc1cn(-c2nc3ccccc3s2)nn1 | -1 | 0 | 5 | 6507
CCOC(=O)C1CCN(C(=O)C(=O)c2cn(CC(=O)N3CCCCCC3)c3ccccc23)CC1 | 31* | 44* | 17 | 8139
Cc1cc2c(cc1C)N(C(=O)CSC1=NCCS1)C(C)(C)c1ssc(=S)c1-2 | -5 | -2 | -6 | 21080*
CCOc1ccc(C(=O)Nc2nnc(C)s2)cc1OCC | -5 | u | 4 | 20767*
CCCCN1C(=O)C(CC(=O)NC2CC2)CC(C(=O)N(CC)CC)=C1C (stereo not drawn) | -1 | -1 | -6 | 3833
O=C(Nc1ccccc1N1CCOCC1)c1ccccc1[N+](=O)[O-] | 0 | -2 | -2 | 24174*
COc1ccc(OC)c(NC(=O)C2C3C=CC(C3)C2C(=O)NCc2ccccn2)c1 (stereo not drawn) | -2 | -4 | -8 | 21062*
O=c1oc2ccccc2cc1-c1csc(Cc2nc(-c3ccc(Cl)cc3)cs2)n1 | 0 | 1 | -2 | 2174
CCc1ccc2[nH]c(=O)c(C(c3nnnn3CC3CCCO3)N3CCCc4ccccc43)cc2c1 (stereo not drawn) | -4 | 1 | -10 | 5509
O=C(CCNC(=O)c1ccccc1Cl)Nc1ccc(S(=O)(=O)N2CCOCC2)cc1 | -2 | 0 | 4 | 3475
N#Cc1c(N)[nH]c(C(=O)c2ccccc2)c1-c1ccccc1Br | -14 | 0 | -4 | 6017
O=c1cc(CSc2nnnn2-c2ccccc2)nc(Nc2ccc(F)cc2)[nH]1 | 0 | 0 | 3 | 23279*
COc1ccccc1CNC(=O)CCCN1C(=O)COc2ccc(C)cc21 | -4 | 1 | -5 | 11784
CC(C)NC(=O)C1Cc2c(-c3ccc(Cl)cc3)ccnc2O1 (stereo not drawn) | 3 | 0 | -5 | 2834
O=C(CSc1ncn[nH]1)Nc1ccccc1Sc1ccccc1 | -4 | u | 0 | 23235*
O=C1C(Cl)=C(N2CCOCC2)C(=O)N1c1ccc(Br)cc1 | 30* | -4 | 9 | 3779
Cc1cc(C(F)F)n2nc(C(=O)Nc3cccnc3Cl)nc2n1 | 1 | 0 | 7 | 2842
Cc1ccccc1-c1nnc(SCC(=O)Nc2cccc(C)c2C)o1 | -3 | u | 5 | 19363*
COCc1nc2ccccc2n1Cc1ccccc1C | -2 | 0 | -6 | 3212
COCCOC1CCN(C(=O)c2cc(COc3ccc(-n4cncn4)cc3)on2)CC1 | 3 | 0 | -2 | 5450
Cc1nnc(-c2cnn(-c3ccccc3)c2N)n1Cc1ccc(F)cc1 | -9 | u | 0 | 19393*
Cc1ccc(OCc2nnc(SCC(N)=O)n2N)cc1 | 3 | 1 | 3 | 5445
CC(=O)NCCCc1nc2ccccc2n1Cc1c(F)cccc1Cl | 3 | 1 | -2 | 4382
SMILES | Anthrax LF inh2 | BoNT A protease | BoNT-F LC inh | Bead autofluor
Cc1ccc(-c2[nH]nc3c2C(c2ccsc2)C(C#N)=C(N)O3)cc1 (stereo not drawn) | -13 | -1 | -9 | 9623
CC(C)CO/C(=N/S(=O)(=O)c1ccccc1)c1ccccc1 | -3 | -1 | -3 | 21474*
CCC(C)(C)n1nnnc1C(c1cc2ccc(OC)cc2[nH]c1=O)N1CCN(C2CCCCC2)CC1 (stereo not drawn) | 3 | u | -5 | 21897*
c1ccc(-n2ncc3c(NC4CCCCCC4)ncnc32)cc1 | -3 | 0 | 2 | 5491
COc1ccc(C(=O)Nc2nnc(S(=O)(=O)N3CCOCC3)s2)cc1 | 0 | 1 | 2 | 5242
COc1ccc(CCn2c(=N)c(S(=O)(=O)c3ccc(Cl)cc3)cc3c(=O)n4ccccc4nc32)cc1 | -15 | -36 | -87 | 21901*
CCOC(=O)c1[nH]c(C)c(C(=O)N2CCN(C(=O)c3ccco3)CC2)c1C | 0 | 0 | 10 | 7638
Cc1c(C(=O)Nc2ccccc2-c2ccccc2)cccc1[N+](=O)[O-] | -10 | 4 | 3 | 20236*
CCN(c1ccccc1)S(=O)(=O)c1ccc(OC)c(NC(=O)CCc2nc3ccccc3c(=O)[nH]2)c1 | -4 | 1 | -8 | u
CCCCn1c(O)c(C(C)=NCCCN(C)C)c(=O)[nH]c1=O | -2 | 4 | 5 | 14900
CC(C)c1ccc(N2C(=O)C(Cl)=C(N3CCOCC3)C2=O)cc1 | -2 | -6 | -10 | 3121
CCCNS(=O)(=O)c1cccc(C(=O)NC2CCCc3ccccc32)c1 (stereo not drawn) | -1 | 1 | 3 | 22288*
CCOC(=O)c1[nH]c(C)c(C(=O)N2CCN(c3ccc(OC)cc3)CC2)c1C | -2 | 0 | -1 | 2178
CCOc1ccc(-c2c(C#N)c(N)nc3sc(C(=O)c4ccccc4)c(N)c23)cc1 | 8 | 10 | 2 | 4289
O=C(NCCc1ccccc1)c1noc2c1CCc1ccccc1-2 | 0 | 14 | 20 | 17456*
CCOC(=O)[C@]12Cc3c(cc(OC)c(OC)c3OC)[C@H]1N(C1CCCCC1)C(=O)c1cc(OC)ccc12 | -11 | 0 | -8 | 6485
O=C(Nc1cc(C(F)(F)F)ccc1N1CCOCC1)c1cncc(Br)c1 | -1 | -10 | -11 | 22690*
COc1ccc(NC(=O)Nc2nnc([C@H]3C[C@H](O)[C@@H](CO)O3)s2)cc1 | -4 | 0 | 3 | 3859
Cc1c(Cl)cccc1N1C(=O)C2ON(c3ccccc3)C(c3cccnc3)C2C1=O (stereo not drawn) | 2 | 0 | -2 | 21730*
O=C(NC1(C(F)(F)F)Oc2ccc(Cl)cc2O1)N1CCC2(CC1)OCCO2 (stereo not drawn) | 0 | 1 | 5 | 4037
CCOC(=O)C1=C(C)NC(C)=C(C(=O)OCC)C1C(=O)O | 1 | u | -4 | 20924*
COc1ccc(CNC(=O)CCn2c(=O)oc3ccccc32)c(OC)c1 | -9 | 0 | 2 | 4537
Cc1ccc(C(=O)OCC(=O)NC2CCCCCC2)c(C)c1 | 4 | -1 | 12 | 4577
CCOc1cc(S(=O)(=O)NCCc2ccc(OC)c(OC)c2)c(OCC)cc1-n1cnnn1 | 2 | 0 | -3 | 10269
Cc1ccccc1-n1cnc2cc(NCc3cccs3)ccc21 | -3 | u | -8 | 23047*
CC(C)n1nnnc1-c1cc(Cl)cc(Cl)c1 | -2 | 2 | 0 | 23056*
CC1CC(=O)c2cnc(Nc3ccccc3)nc2C1 (stereo not drawn) | 0 | 3 | 4 | 22489*
COc1cc(-c2nc(-c3ccccc3)c(-c3cccs3)[nH]2)cc(OC)c1OC | 0 | -1 | -4 | 11656

Screening results (PubChem BioAssay)
